# Assay results reported in PubChem BioAssay (NCATS).
# Results filed as inconclusive are left out. Entries that show only a call come without a potency. Activity calls are given as the source filed them. Unless noted, calls come from the whole dose curve; as a rule, active = well fitted curve in the direction sought with a large enough effect; inconclusive = small, poorly fitted or top-dose-only effect, or another doubt; inactive = no such curve, though single readings can be large; an effect the other way counts as inactive or inconclusive.
# Experiments:
# [1] = biological target: Alpha-galactosidase A (Homo sapiens) (UniProt P06280); experiment: Counterscreen for Glucocerebrosidase Inhibitors: qHTS Assay for Human alpha-Galactosidase at pH 4.5 (AID 992)
# Method in brief: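 Quantitative HTS: compounds tested from 0.7 nM up to 77 uM against 2 nM enzyme with 80 uM 4-MU alpha-D-galactopyranoside. The 20 min room-temperature reaction is stopped with 1M NaOH/1M glycine, pH 10.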
# [2] = biological target: alpha-glucosidase (Oryza sativa, rice) (UniProt Q653V4); experiment: Counterscreen for Glucocerebrosidase Inhibitors: qHTS Assay for Rice alpha-Glucosidase at pH 5.0 (AID 997)
# Method in brief: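 Rice alpha-glucosidase (4 nM final) with 400 uM 4-methylumbelliferyl-alpha-D-glucopyranoside in citrate buffer pH 5.0, 20 min at room temperature, stopped at pH 10; fluorescence 365/440 nm, compounds 0.7 nM–77 uM, AC50 from Hill fits.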
# [3] = biological target: Alpha-galactosidase (Coffea arabica) (UniProt Q42656); experiment: Counterscreen for Glucocerebrosidase Inhibitors: qHTS Assay for Coffee Bean alpha-Galactosidase at pH 5.9 (AID 998)
# Method in brief: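 Green coffee bean enzyme (2 nM final) was incubated with compounds (0.7 nM–77 uM) and 4-methylumbelliferyl alpha-D-galactopyranoside (80 uM) in citrate buffer pH 5.9, 20 min at room temperature. High-pH stop; fluorescence 365/440 nm; AC50 from Hill fits.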
# [4] = Validation of Assay for Modulators of Lamin A Splicing (AID 1459; active = well fitted curve in the direction sought with a large enough effect in the signal ratio; the % refers to the signal ratio;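 note: cells exposed to compound for two days before reading; ratio rise marks activators and ratio drop marks inhibitors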)
# Method in brief: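 Dual-reporter HeLa S3 line (lamin A-EGFP minigene, DsRed2) treated with compounds 48 hrs, 0.5% DMSO final. Endpoint: EGFP/DsRed2 total intensity ratio from laser-scanning microplate cytometry.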
# [5] = Counterscreen for APE1 Inhibitors: Fluorescent Dye Displacement Validation Assay (AID 1707)
# Method in brief: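 Compounds are scored by their ability to displace Thiazole Orange (250 nM) from a 50 nM TAMRA-tagged duplex bearing a tetrahydrofuran abasic site. Buffer is 50 mM Tris-HCl pH7.5, 50mM NaCl, 2 mM MgCl2, 0.01% Tween-20.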
# [6] = biological target: Endonuclease 4 (Escherichia coli (strain K12)) (UniProt P0A6C1); experiment: Counterscreen for APE1 Inhibitors: qHTS Validation Assay for Inhibitors of Endonuclease IV (AID 1708)
# Method in brief: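 2 nM enzyme was preincubated with compounds for 15 min at room temperature in 50 mM Tris-HCl pH 7.5, 50 mM NaCl, 2 mM MgCl2, 1 mM DTT, 0.01% Tween-20. 50 nM THF-abasic TAMRA/BHQ-2 duplex substrate started the reaction.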
# [7] = qHTS for differential inhibitors of proliferation of Plasmodium falciparum line GB4 (AID 1816); conditions: Potency: Plasmodium falciparum GB4 proliferation inhibition;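 note: parasite growth measured after 72 h incubation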
# [8] = qHTS for differential inhibitors of proliferation of Plasmodium falciparum line 3D7 (AID 1876);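 note: parasite growth measured after three days of culture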
# [9] = qHTS for differential inhibitors of proliferation of Plasmodium falciparum line D10 (AID 1877);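 note: parasites grown with compound for 72 h before DNA staining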
# [10] = Cell Viability - LYMP2-012 (AID 982);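 note: cellular ATP by luciferase luminescence where a drop means cytotoxicity; cells exposed to compound for one day before reading; nearly all actives have a fitted effect of over 55% in size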; note: potency is the fitted concentration of half-maximal effect
# [11] = Cell Viability - LYMP2-014 (AID 983); note: nearly all actives have a fitted effect of over 50% in size; note: potency is the fitted concentration of half-maximal effect
# Method in brief: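 Human lymphoblastoid cells (2500/well) were pre-incubated 5 hr at 37 C, then exposed to compounds in complete medium for 24 hr at 37 C. Intracellular ATP was read by CellTiter-Glo luminescence after 30 min at room temperature; AC50 from Hill fits.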
# [12] = Cell Viability - LYMP2-018 (AID 985);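 note: compound exposure lasted 24 hr at 37 °C; nearly all actives have a fitted effect of over 50% in size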; note: potency is the fitted concentration of half-maximal effect
# Method in brief: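 Human lymphoblastoid cells (2500/well) were pre-incubated 5 hr at 37 C, then exposed to compounds for 24 hr at 37 C in complete medium. Viability was read as intracellular ATP by CellTiter-Glo luminescence; AC50 values came from Hill-equation fits.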
# [13] = Cell Viability - LYMP2-020 (AID 986); note: nearly all actives have a fitted effect of over 55% in size; note: potency is the fitted concentration of half-maximal effect
# Method in brief: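 Human lymphoblastoid cells, 2500/well, were pre-incubated 5 hr at 37 C, then exposed to compounds for 24 hr at 37 C in complete medium. Intracellular ATP was read by CellTiter-Glo luminescence, and AC50 was derived by Hill fitting of concentration-response data.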
# [14] = Cell Viability - LYMP2-024 (AID 988); note: nearly all actives have a fitted effect of over 60% in size; note: potency is the fitted concentration of half-maximal effect
# Method in brief: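 Human lymphoblastoid cells (2500/well) in complete medium were preincubated 5 hr at 37 C, then exposed to compounds for 24 hr at 37 C. Intracellular ATP was read by CellTiter-Glo luminescence; AC50 from Hill-equation fits of concentration-response data.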
# [15] = Cell Viability - LYMP2-026 (AID 989); note: nearly all actives have a fitted effect of over 50% in size; note: potency is the fitted concentration of half-maximal effect
# Method in brief: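 Human lymphoblastoid cells (2500/well) in complete medium were preincubated 5 hr at 37 C, then exposed to compounds for 24 hr at 37 C. Cellular ATP was read by CellTiter-Glo luminescence; AC50 from Hill-equation fits of concentration-response data.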
# [16] = Cell Viability - LYMP1-002 - Assay at 24 hr (AID 993); note: potency is the fitted concentration of half-maximal effect
# Method in brief: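 Human lymphoblastoid LYMP1-002 cells, 2500/well in complete medium, were treated with compounds for 24 h at 37 C; intracellular ATP was read by CellTiter-Glo luminescence. AC50 values came from Hill-equation fits of qHTS concentration-response data.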
# [17] = Cell Viability - LYMP1-002 - Assay at 40 hr (AID 994); note: nearly all actives have a fitted effect of over 60% in size; note: potency is the fitted concentration of half-maximal effect
# Method in brief: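 Human lymphoblastoid cells, 2500/well in complete medium, were preincubated 5 hr at 37 C, then exposed to compounds for 40 hr at 37 C. Intracellular ATP was read by CellTiter-Glo luminescence after 30 min at room temperature; AC50 from Hill-equation fits.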
# Chain of Alpha-galactosidase (Coffea arabica) (Q42656 whole entry, looked up): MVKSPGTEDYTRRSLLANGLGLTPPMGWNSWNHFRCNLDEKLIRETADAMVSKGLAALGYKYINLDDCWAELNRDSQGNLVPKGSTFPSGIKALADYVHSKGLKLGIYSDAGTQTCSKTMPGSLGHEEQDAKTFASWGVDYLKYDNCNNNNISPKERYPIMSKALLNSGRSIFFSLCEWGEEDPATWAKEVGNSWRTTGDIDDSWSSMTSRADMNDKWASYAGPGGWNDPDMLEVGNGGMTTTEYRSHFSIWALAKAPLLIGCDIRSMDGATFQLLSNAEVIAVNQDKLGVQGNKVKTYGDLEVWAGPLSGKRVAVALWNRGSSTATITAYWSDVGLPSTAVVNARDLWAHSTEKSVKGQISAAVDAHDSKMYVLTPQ
# Chain of Alpha-galactosidase A (Homo sapiens) (P06280 whole entry, looked up): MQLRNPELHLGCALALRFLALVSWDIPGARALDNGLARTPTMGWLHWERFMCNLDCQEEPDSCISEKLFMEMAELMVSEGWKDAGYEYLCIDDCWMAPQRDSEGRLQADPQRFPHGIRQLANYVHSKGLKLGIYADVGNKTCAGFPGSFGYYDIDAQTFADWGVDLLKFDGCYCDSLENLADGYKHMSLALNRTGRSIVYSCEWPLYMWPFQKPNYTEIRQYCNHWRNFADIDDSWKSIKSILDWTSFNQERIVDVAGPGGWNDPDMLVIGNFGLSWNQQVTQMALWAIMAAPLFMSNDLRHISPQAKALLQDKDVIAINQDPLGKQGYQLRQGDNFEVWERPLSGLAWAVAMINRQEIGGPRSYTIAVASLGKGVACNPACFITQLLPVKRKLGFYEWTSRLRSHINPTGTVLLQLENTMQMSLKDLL
smiles,measurement,setting,value
Clc1cnc(Oc2ccc(Oc3ncc(Cl)cc3Cl)cc2)c(Cl)c1,outcome,[1],inactive
same,outcome,[2],inactive
same,outcome,[3],inactive
same,outcome,[4],inactive
same,Potency,[5],inactive
same,Potency,[6],inactive
same,Potency,[7],inactive
same,Potency,[8],inactive
same,Potency,[9],inactive
CCOCCOC(C)=O,Potency,[10],inactive
same,Potency,[11],inactive
same,Potency,[12],inactive
same,Potency,[13],inactive
same,Potency,[14],inactive
same,Potency,[15],inactive
same,Potency,[16],inactive
same,Potency,[17],inactive
Cc1cc(O)ccc1Cl,Potency,[10],inactive
same,Potency,[11],inactive
same,Potency,[12],inactive
same,Potency,[13],inactive
same,Potency,[14],inactive
same,Potency,[15],inactive
same,Potency,[16],inactive
same,Potency,[17],inactive
C[C@]12C[C@H](O)[C@H]3[C@@H](CCC4=CC(=O)CC[C@@]43C)[C@@H]1CC[C@@H]2C(=O)CO,outcome,[3],inactive
COC(C)(C)CCCC(C)C/C=C/C(C)=C/C(=O)OC(C)C (stereo not given),Potency,[10],inactive
same,Potency,[11],inactive
same,Potency,[12],inactive
same,Potency,[13],inactive
same,Potency,[14],inactive
same,Potency,[15],inactive
same,Potency,[16],inactive
same,Potency,[17],inactive
NCCS,outcome,[3],inactive
O=[N+]([O-])c1cc([N+](=O)[O-])c2ccccc2c1,Potency,[10],inactive
same,Potency,[11],inactive
same,Potency,[12],inactive
same,Potency,[13],inactive
same,Potency,[14],inactive
same,Potency,[15],inactive
same,Potency,[16],inactive
same,Potency,[17],inactive
Nc1ccc(Cl)cc1,Potency,[10],inactive
same,Potency,[11],inactive
same,Potency,[12],inactive
same,Potency,[13],inactive
same,Potency,[14],inactive
same,Potency,[15],inactive
same,Potency,[16],inactive
same,Potency,[17],inactive
CS(=O)(=O)Nc1ccc([N+](=O)[O-])cc1Oc1ccccc1,outcome,[3],inactive
C=CC(=O)NCNC(=O)C=C,Potency,[10],inactive
same,Potency,[11],inactive
same,Potency,[12],inactive
same,Potency,[13],inactive
same,Potency,[14],inactive
same,Potency,[15],inactive
same,Potency,[16],inactive
same,Potency,[17],inactive
CN(C)NC(=O)CCC(=O)O,Potency,[10],inactive
same,Potency,[11],inactive
same,Potency,[12],inactive
same,Potency,[13],inactive
same,Potency,[14],inactive
same,Potency,[15],inactive
same,Potency,[16],inactive
same,Potency,[17],inactive
O=C(O)COc1ccccc1,Potency,[10],inactive
same,Potency,[11],inactive
same,Potency,[12],inactive
same,Potency,[13],inactive
same,Potency,[14],inactive
same,Potency,[15],inactive
same,Potency,[16],inactive
same,Potency,[17],inactive
CC(=O)Oc1ccccc1C(=O)O,outcome,[3],inactive
CCCCCCCCc1ccc(O)cc1,Potency,[10],inactive
same,Potency,[11],inactive
same,Potency,[12],inactive
same,Potency,[13],inactive
same,Potency,[14],inactive
same,Potency,[15],inactive
same,Potency,[16],inactive
same,Potency,[17],inactive
CN(C)[C@@H]1C(=O)C(C(N)=O)=C(O)[C@@]2(O)C(=O)C3=C(O)c4c(O)cccc4[C@@](C)(O)[C@H]3[C@H](O)[C@@H]12,Potency,[10],inactive
same,Potency,[11],inactive
same,Potency,[12],inactive
same,Potency,[13],inactive
same,Potency,[14],inactive
same,Potency,[15],inactive
same,Potency,[16],inactive
same,Potency,[17],inactive
O=[N+]([O-])c1c(Cl)c(Cl)cc(Cl)c1Cl,Potency,[10],inactive
same,Potency,[11],inactive
same,Potency,[12],inactive
same,Potency,[13],inactive
same,Potency,[14],inactive
same,Potency,[15],inactive
same,Potency,[16],inactive
same,Potency,[17],inactive
O=C(O)C(Cl)Cl,Potency,[10],inactive
same,Potency,[11],inactive
same,Potency,[12],inactive
same,Potency,[13],inactive
same,Potency,[14],inactive
same,Potency,[15],inactive
same,Potency,[16],inactive
same,Potency,[17],inactive
c1cc2ccc3cccc4ccc(c1)c2c34,Potency,[10],inactive
same,Potency,[11],inactive
same,Potency,[12],inactive
same,Potency,[13],inactive
same,Potency,[14],inactive
same,Potency,[15],inactive
same,Potency,[16],inactive
same,Potency,[17],inactive
CC(=O)[O][Hg][c]1ccccc1,Potency,[10],501 nM (active)
same,Potency,[11],1580 nM (active)
same,Potency,[12],631 nM (active)
same,Potency,[13],794 nM (active)
same,Potency,[14],501 nM (active)
same,Potency,[15],1260 nM (active)
same,Potency,[16],3980 nM (active)
same,Potency,[17],3980 nM (active)
Nc1ccc(Cl)cc1N,Potency,[10],inactive
same,Potency,[11],inactive
same,Potency,[12],inactive
same,Potency,[13],inactive
same,Potency,[14],inactive
same,Potency,[15],inactive
same,Potency,[16],inactive
same,Potency,[17],inactive
CCCCC(CC)COC(=O)c1ccccc1C(=O)OCC(CC)CCCC (stereo not given),Potency,[10],inactive
same,Potency,[11],inactive
same,Potency,[12],inactive
same,Potency,[13],inactive
same,Potency,[14],inactive
same,Potency,[15],inactive
same,Potency,[16],inactive
same,Potency,[17],inactive
CCc1c(C)[nH]c2c1C(=O)C(CN1CCOCC1)CC2 (stereo not given),outcome,[3],inactive
Cc1cccc(C#Cc2ccccc2)n1,outcome,[3],inactive
CC(C)(Sc1ccc(CCN(CCCCC2CCCCC2)C(=O)NC2CCCCC2)cc1)C(=O)O,outcome,[3],inactive
CC#C[C@]1(O)CC[C@H]2[C@@H]3CCC4=CC(=O)CCC4=C3[C@H](c3ccc(N(C)C)cc3)C[C@@]21C,outcome,[3],inactive
CC(C)c1ccc2c(c1)c(SC(C)(C)C)c(CC(C)(C)C(=O)O)n2Cc1ccc(Cl)cc1,outcome,[3],inactive
CCN(CC)CCNC(=O)c1ccc(NC(C)=O)cc1,outcome,[3],inactive
CCOP(=O)(NC(C)C)Oc1ccc(SC)c(C)c1 (stereo not given),Potency,[10],inactive
same,Potency,[11],inactive
same,Potency,[12],inactive
same,Potency,[13],inactive
same,Potency,[14],inactive
same,Potency,[15],inactive
same,Potency,[16],inactive
same,Potency,[17],inactive
CCN1CCc2nc(N)oc2CC1,outcome,[3],inactive
CCn1cc(C(=O)O)c(=O)c2cc3c(cc21)OCO3,outcome,[3],inactive
C1CCC(NC2CCCCC2)CC1,Potency,[10],inactive
same,Potency,[11],inactive
same,Potency,[12],inactive
same,Potency,[13],inactive
same,Potency,[14],inactive
same,Potency,[15],inactive
same,Potency,[16],inactive
same,Potency,[17],inactive
CCOC(=O)C1=C[C@@]2(CC)CCCN3CCc4c(n1c1ccccc41)[C@H]32,outcome,[3],inactive
O=[N+]([O-])c1c2ccccc2cc2ccccc12,Potency,[10],inactive
same,Potency,[11],inactive
same,Potency,[12],inactive
same,Potency,[13],inactive
same,Potency,[14],inactive
same,Potency,[15],inactive
same,Potency,[16],inactive
same,Potency,[17],inactive
CCCCOC(=O)c1ccccc1C(=O)OCc1ccccc1,Potency,[10],inactive
same,Potency,[11],inactive
same,Potency,[12],inactive
same,Potency,[13],inactive
same,Potency,[14],inactive
same,Potency,[15],inactive
same,Potency,[16],inactive
same,Potency,[17],inactive
O=S(=O)(c1ccc(Cl)cc1)c1ccc(Cl)cc1,Potency,[10],inactive
same,Potency,[11],inactive
same,Potency,[12],inactive
same,Potency,[13],inactive
same,Potency,[14],inactive
same,Potency,[15],inactive
same,Potency,[16],inactive
same,Potency,[17],inactive
